Here are results for eight compounds from PubChem BioAssay (NCI).

Some test systems named below: SK-MEL-2 melanoma; EKVX NSCLC; SN12C renal; UO-31 renal; TK-10 renal; ACHN renal; CAKI-1 renal; A498 renal; CCRF-CEM leukemia; MOLT-4 leukemia; SR leukemia; RPMI-8226 leukemia; OVCAR-8 ovarian; OVCAR-5 ovarian; OVCAR-4 ovarian; SK-OV-3 ovarian; IGROV1 ovarian; OVCAR-3 ovarian; HS 578T breast; NCI/ADR-RES ovarian.
Assay in all cases: NCI-60 one-dose screen, 48 h (100 = growth as untreated, 0 = no growth, -100 = all killed)
Holding throughout (conditions): 10 µM unless noted

The panel holds about 83,000 compounds, 20% with a hit somewhere; the sample as a whole holds those more often.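 Growth was measured after 48 h exposure to one concentration of compound in 96-well plates. Values under 10 count as active.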 Unmarked numbers belong to inactive results. The source made the active and inactive calls.

For the compound `COC(=O)CCC/C=C\C[C@H]1C=CC(=O)/C1=C/C[C@@H](O)C/C=C\CC(F)(F)F`, the growth was -3.66% (active) with SK-MEL-2 melanoma; 47.1% in the assay with EKVX NSCLC; -6.2% (active) in the assay with SN12C renal; -68.9% (active) in the assay on UO-31 renal; -2.5% (active) with TK-10 renal; -47.7% (active) with ACHN renal. The growth in the assay with CAKI-1 renal was 1.42% (active); in the assay on A498 renal, 109%; with CCRF-CEM leukemia it was -9.32% (active); in the assay on MOLT-4 leukemia it was 2.73% (active); in the assay on SR leukemia, 4% (active); in the assay with RPMI-8226 leukemia it was -11.8% (active). The growth was 8.95% (active) in the assay on OVCAR-8 ovarian; 39% in the assay with OVCAR-5 ovarian; 34% in the assay with OVCAR-4 ovarian; 77.4% in the assay with SK-OV-3 ovarian; 12.1% in the assay with IGROV1 ovarian; -3.96% (active) with OVCAR-3 ovarian. The growth is 41.9% in the assay with HS 578T breast and 14% in the assay on NCI/ADR-RES ovarian.

Turning to `N#C/C(=C\c1ccc([N+](=O)[O-])cc1)n1nnc2cc(F)c(F)cc21`, the growth is 95.9% in the assay with SK-MEL-2 melanoma; 82.1% with EKVX NSCLC; 4.63% (active) with SN12C renal; -77.8% (active) with UO-31 renal; 6.11% (active) with TK-10 renal; -74.9% (active) in the assay on ACHN renal. For the same compound, the growth was 6.07% (active) in the assay on CAKI-1 renal; 67.6% with A498 renal; 4.63% (active) with CCRF-CEM leukemia; 3.58% (active) in the assay with MOLT-4 leukemia; -0.476% (active) with SR leukemia; -22.4% (active) in the assay on RPMI-8226 leukemia. In addition, the growth with OVCAR-8 ovarian was 11.4%; with OVCAR-5 ovarian, 21%; in the assay on OVCAR-4 ovarian it was 9.19% (active); in the assay on SK-OV-3 ovarian, 94.2%; in the assay on IGROV1 ovarian, -10.9% (active); in the assay with OVCAR-3 ovarian it was -40.1% (active). Moreover, the values for the growth with HS 578T breast and with NCI/ADR-RES ovarian were 58.4% and 9.64% (active), respectively.

Turning to `Cc1ccc2c(-n3nc(C#N)c(C#N)c3N)cc(=O)[nH]c2c1`, the growth was 101% with SK-MEL-2 melanoma; 67.9% in the assay on EKVX NSCLC; 76.4% with SN12C renal; 45.2% with UO-31 renal; 108% with TK-10 renal; 83.1% in the assay with ACHN renal. Moreover, the growth in the assay on CAKI-1 renal was 82.6%; in the assay with A498 renal it was 105%; with CCRF-CEM leukemia, 88.6%; in the assay with MOLT-4 leukemia, 99.3%; with SR leukemia, 90.5%; with RPMI-8226 leukemia, 101%. Also, the growth is 85.9% with OVCAR-8 ovarian; 99.2% in the assay on OVCAR-5 ovarian; 89% in the assay with OVCAR-4 ovarian; 74.5% with SK-OV-3 ovarian; 64.1% with IGROV1 ovarian; 91.2% with OVCAR-3 ovarian. Also, the growth in the assay on HS 578T breast was 107%; in the assay with NCI/ADR-RES ovarian, 110%.

In the case of `COC(=O)c1c2c(n3ccccc13)C(=O)c1ccccc1C2=O`, the growth in the assay on SK-MEL-2 melanoma is 75.3%; with EKVX NSCLC, 70.9%; with SN12C renal it was 53.2%; in the assay with UO-31 renal it was 35%; in the assay on TK-10 renal, 80.7%; with ACHN renal, 38.6%. The growth in the assay with CAKI-1 renal was 56%; in the assay on A498 renal, 67.1%; with CCRF-CEM leukemia, 59.1%; in the assay on MOLT-4 leukemia, 35.5%; with SR leukemia, 38.7%; with RPMI-8226 leukemia, 68.3%. The growth with OVCAR-8 ovarian is 45%; in the assay on OVCAR-5 ovarian, 116%; in the assay on OVCAR-4 ovarian it was 77.3%; with SK-OV-3 ovarian, 94.8%; with IGROV1 ovarian, 57.5%; with OVCAR-3 ovarian it was 55.7%. Also, the growth with HS 578T breast was 73.7%; in the assay with NCI/ADR-RES ovarian it was 65.4%.

As for `CCCCNC(=O)c1cc([N+](=O)[O-])cc(C2CCCCC2)c1O`, the growth in the assay with SK-MEL-2 melanoma is 19.5%; in the assay with EKVX NSCLC, 33.6%; with SN12C renal, 31.9%; in the assay with UO-31 renal, 24.8%; in the assay on TK-10 renal, 49.1%; with ACHN renal it was 61.5%. Besides, the growth is 35.3% in the assay on CAKI-1 renal; 21.5% in the assay on A498 renal; 36.5% in the assay with CCRF-CEM leukemia; 27.1% in the assay on MOLT-4 leukemia; 84.1% in the assay on SR leukemia; 17% in the assay with RPMI-8226 leukemia. Further, the growth was 43.9% in the assay on OVCAR-8 ovarian; 78.6% in the assay with OVCAR-5 ovarian; 14.3% in the assay with OVCAR-4 ovarian; 40.3% in the assay with SK-OV-3 ovarian; 43.2% in the assay with IGROV1 ovarian; 23.1% in the assay on OVCAR-3 ovarian. The growth was 48.3% in the assay on HS 578T breast and 49.6% in the assay with NCI/ADR-RES ovarian.

With `N#CSc1c[nH]c2cccc(/C=C/C(=O)/C=C(O)/C=C/c3cccc4[nH]cc(SC#N)c34)c12`, the growth with SK-MEL-2 melanoma was -58.8% (active); in the assay with EKVX NSCLC, -23.9% (active); in the assay on SN12C renal, -71.2% (active); with UO-31 renal, -87.3% (active); in the assay with TK-10 renal it was -44.8% (active); in the assay on ACHN renal, -85.6% (active). Moreover, the growth with CAKI-1 renal was -70% (active); in the assay with A498 renal, -12.7% (active); in the assay with CCRF-CEM leukemia, -22.1% (active); with MOLT-4 leukemia, -39% (active); with SR leukemia, 0.385% (active); in the assay on RPMI-8226 leukemia, -28.9% (active). The growth in the assay with OVCAR-8 ovarian is -34.2% (active); in the assay with OVCAR-5 ovarian, -69.6% (active); in the assay with OVCAR-4 ovarian, -20.1% (active); in the assay with SK-OV-3 ovarian, -24% (active); in the assay with IGROV1 ovarian, -37.4% (active); in the assay on OVCAR-3 ovarian, -17.6% (active). For the same compound, the growth in the assay on HS 578T breast is 22.8%; in the assay on NCI/ADR-RES ovarian, 39.9%.

Consider `NS(=O)(=O)c1ccc(NC(=O)/C(=C\c2ccc(Cl)cc2Cl)NC(=O)c2ccccc2)cc1`, for which the growth in the assay with SK-MEL-2 melanoma was 95.3%; in the assay on EKVX NSCLC, 99.6%; in the assay with SN12C renal, 94.7%; in the assay with UO-31 renal, 75.8%; with TK-10 renal it was 104%; in the assay with ACHN renal, 98.2%. For the same compound, the growth was 88.6% in the assay with CAKI-1 renal; 95% in the assay with A498 renal; 105% in the assay with CCRF-CEM leukemia; 92.3% in the assay with MOLT-4 leukemia; 96.6% in the assay on SR leukemia; 92.2% with RPMI-8226 leukemia. In addition, the growth with OVCAR-8 ovarian was 101%; in the assay with OVCAR-5 ovarian it was 108%; in the assay with OVCAR-4 ovarian, 97.7%; in the assay with SK-OV-3 ovarian it was 96.3%; in the assay on IGROV1 ovarian, 74.9%; with OVCAR-3 ovarian, 113%. The values for the growth with HS 578T breast and in the assay on NCI/ADR-RES ovarian were 89.6% and 98.2%, respectively.

On to `CCN1C(=O)N(CC)C2C1NN=c1s/c(=C3\C(=O)N(CCC(C)C)c4ccccc43)c(=O)n12` (stereo not given), for which the growth was 60.8% in the assay with SK-MEL-2 melanoma; 48.2% with EKVX NSCLC; 25.2% with SN12C renal; 29.5% with UO-31 renal; 79.8% in the assay on TK-10 renal; 30.7% in the assay with ACHN renal. For the same compound, the growth with CAKI-1 renal is 29.9%; in the assay on A498 renal, -1.36% (active); in the assay on CCRF-CEM leukemia, 13.7%; in the assay with MOLT-4 leukemia, 20.7%; with SR leukemia, 16.7%; with RPMI-8226 leukemia, 17%. The growth was 9.81% (active) in the assay with OVCAR-8 ovarian; 34.1% in the assay on OVCAR-5 ovarian; 45.5% in the assay on OVCAR-4 ovarian; 43.7% with SK-OV-3 ovarian; 19.4% with IGROV1 ovarian; 3.23% (active) with OVCAR-3 ovarian. Also, the growth in the assay with HS 578T breast was 15%; with NCI/ADR-RES ovarian it was 8.98% (active).
